About 83,000 compounds went through this panel and 20% of them were active in at least one assay; those are over-represented in the sample as a whole.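 Activity criterion: percent growth below 10, measured after cells in 96-well plates were exposed to a single compound concentration for 48 hours.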 Values without a mark were called inactive. Activity calls are given as the source filed them.
Tests used:
Assay in all cases: NCI-60 one-dose screen, 48 h (100 = growth as untreated, 0 = no growth, -100 = all killed)
Conditions in all cases: 10 µM unless noted
SR leukemia = test system: SR leukemia
RPMI-8226 leukemia = test system: RPMI-8226 leukemia
OVCAR-8 ovarian = test system: OVCAR-8 ovarian
OVCAR-5 ovarian = test system: OVCAR-5 ovarian
OVCAR-4 ovarian = test system: OVCAR-4 ovarian
SK-OV-3 ovarian = test system: SK-OV-3 ovarian
IGROV1 ovarian = test system: IGROV1 ovarian
OVCAR-3 ovarian = test system: OVCAR-3 ovarian
HS 578T breast = test system: HS 578T breast
NCI/ADR-RES ovarian = test system: NCI/ADR-RES ovarian

SMILES	growth (SR leukemia)	growth (RPMI-8226 leukemia)	growth (OVCAR-8 ovarian)	growth (OVCAR-5 ovarian)	growth (OVCAR-4 ovarian)	growth (SK-OV-3 ovarian)	growth (IGROV1 ovarian)	growth (OVCAR-3 ovarian)	growth (HS 578T breast)	growth (NCI/ADR-RES ovarian)
Cc1ccc(C2=NNC(c3sc(Cl)nc3Cl)C2)cc1 (stereo not given)	3.24% (active)	97.9%	100%	116%	84.7%	88.4%	80.6%	101%	116%	94.5%
O=Cc1ccccc1C(=O)O	89.8%	106%	104%	97.9%	92.6%	104%	110%	102%	100%	104%
c1ccc2nc(Cn3c[n+](Cc4ccc5ccccc5n4)c4ccccc43)ccc2c1	14.7%	-6.43% (active)	29.9%	71.1%	22.7%	57.4%	34.8%	23.8%	60.5%	102%
CN1CCN(c2nc3scc(-c4ccccc4)c3c(=O)[nH]2)CC1	94.1%	97.4%	106%	93%	97.4%	103%	97.6%	102%	100%	99.2%
Cc1ccc(C2=Nc3c(ccc4c(C)c(C)c(=O)oc34)OC2)cc1	103%	94.4%	98.6%	103%	116%	106%	98.5%	107%	110%	97.3%
O[N+]1=CC=CCC1=S.On1ccccc1=S.[Zn]	-4.29% (active)	-32.6% (active)	-50.4% (active)	-83.1% (active)	-95.6% (active)	-96.6% (active)	-81.2% (active)	-97.4% (active)	7.55% (active)	-46.8% (active)
O=C1c2cc3c(cc2-c2c1c1ccc(Cl)cc1c(=O)n2CCCNCCO)OCO3	-43.8% (active)	-30.5% (active)	-64.7% (active)	-78.8% (active)	-64.8% (active)	-8.64% (active)	-66.7% (active)	-81.1% (active)	-49.6% (active)	-51.1% (active)
CN[C@@H]1C(OC2[C@H](O[C@H]3[C@H](O)[C@@H](O)[C@H](N=C(N)N)[C@@H](O)[C@@H]3N=C(N)N)OC(C)[C@]2(O)CO)OC(CO)C(O)C1O (stereo not given in full)	102%	103%	103%	102%	111%	112%	105%	116%	112%	105%
Cc1ccc2nc(SCC(=O)Nc3ccc(-c4nc5ccccc5s4)c(Cl)c3)[nH]c2c1	97.2%	109%	110%	108%	112%	105%	100%	111%	110%	107%
CSc1nc2nc3c(c(-c4ccc(C)cc4)c2c(=O)[nH]1)CN(C)C/C3=C\c1ccc(C)cc1	86.9%	84.2%	105%	115%	92.8%	112%	96.8%	116%	95.8%	94.7%
COc1cccc(-c2nc3cc(NC(=O)c4ccc(Cl)c(C#N)c4)ccc3o2)c1	38.2%	-2.38% (active)	-54.6% (active)	73.3%	-90.4% (active)	15.6%	72.4%	-30.6% (active)	39.1%	3.74% (active)
CN(C)c1ccc(-c2nc3ncc(Br)cc3o2)cc1	94.4%	74%	99.6%	100%	113%	94.8%	17%	112%	97.2%	88.4%
O=C(CSc1ncc(-c2ccccc2)n1-c1ccccc1)Nc1ccc(-c2nc3ccccc3s2)cc1	73%	65.5%	27.2%	82.5%	52.5%	116%	73.4%	95.4%	91.9%	61.2%
NS(=O)(=O)c1ccc(-n2ncc3c(NC4CCCCC4)ncnc32)cc1	63.1%	91%	89.2%	90.9%	97.9%	108%	78%	128%	98.8%	88.6%
COc1cnc2c(c1)C(=O)c1c-2n(CCCNC2=NCCS2)c(=O)c2cc(F)ccc12	-8.78% (active)	-14.3% (active)	31.3%	53.2%	63.1%	11.1%	38%	32.6%	65.5%	34.6%
N/C(=N\C(N)=N\c1nc2ccccc2s1)c1ccnc(Cl)c1	18.9%	15.2%	39.5%	57.9%	79.1%	48.5%	37.2%	4.62% (active)	25.7%	18.3%
Cn1cnc([N+](=O)[O-])c1Sc1nc(N)nc2nc[nH]c12	10.5%	-19.5% (active)	29.5%	28.7%	42.8%	2.59% (active)	-13.1% (active)	22.7%	65.6%	32.4%
Cc1cc(=O)oc2cc(OCCn3c(C)nn(-c4ccc(Cl)cc4)c3=O)ccc12	21.2%	31%	17.7%	38.8%	67.1%	41.1%	59.7%	14.8%	34.8%	24.7%
CC[C@H]1CN2CCc3cc(OC)c(OC)cc3C2C[C@@H]1CC1NCCc2cc(OC)c(OC)cc21 (stereo not given in full)	-9.39% (active)	-41% (active)	-20.6% (active)	-12% (active)	-9.56% (active)	-1.2% (active)	-22.9% (active)	-30.9% (active)	-12% (active)	-9.95% (active)
CCN(CC)CCSc1ncnc2c1cnn2-c1ccc(S(N)(=O)=O)cc1	57%	98.2%	83.5%	112%	106%	108%	96.5%	84.4%	103%	85.2%
Fc1ccccc1C1c2ccccc2-c2nccn21 (stereo not given)	78.1%	80.3%	95.8%	96.3%	90%	109%	79.6%	96.7%	98.8%	93.5%
C/C(=C\CCc1ccsc1)CC/C=C(\C)CCCN1CCSCC1	53.6%	58%	99.9%	94.8%	84.3%	93.1%	94.1%	82.3%	93.2%	84.9%
O=C1C=CC(=O)N1c1ccccc1N1C(=O)C=CC1=O	92%	124%	107%	93.4%	116%	103%	95.3%	103%	104%	119%
COc1ccc(Cl)cc1Nc1nc(C(F)(F)F)ccc1C(=O)N/N=C/c1c(Cl)cccc1Cl	22%	40.1%	55.2%	75.3%	39%	49.7%	29.6%	-2.74% (active)	54.3%	49.9%
Clc1ccc2[nH]cc(-c3cncn3CCc3ccccc3)c2c1	41%	22.6%	32.9%	74.7%	14.2%	41.1%	69.3%	55.4%	51.3%	51.1%
CC(=O)[C@H]1CC[C@H]2[C@@H]3C[C@H](C)C4=CC(=O)CC[C@]4(C)[C@H]3C(=O)C[C@]12C	97.5%	97.3%	101%	103%	102%	98%	98.6%	110%	103%	98.7%
COCCOCCOCCOCCOc1ccc2c(c1)C(=O)c1nc3ncccc3c(=O)n1-2	-86.3% (active)	-55.5% (active)	0.221% (active)	-98.6% (active)	-15.3% (active)	-4.3% (active)	7.34% (active)	-60.7% (active)	-25.2% (active)	0.343% (active)

— PubChem BioAssay (NCI)
